Experimental data reported in the supplement of paper PMC8728848.
This is one part of a sample in which the strongest signals are shown more often than they occur.

What was measured:
Assay in all cases: glycan array binding signal (z-score within array); higher = stronger binding
Settings in all cases: glycan notation: IUPAC condensed, linker removed; mutation: R186S
[1] = target: Fuc(a1-2)Gal(b1-3)GalNAc(b1-4)[Neu5Ac(a2-3)]Gal(b1-4)Glc
Summary of the method: (§1)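 Glycan array data were curated from 3228 arrays in the Consortium for Functional Glycomics database and kept only where the protein sequence was available. Glycan names were converted to IUPAC-condensed notation, and columns mapping to the same glycan were averaged. The binding signal is a within-array Z-score, averaged across arrays of the same protein sequence at different concentrations or buffers and across linkers. Negative Z-scores can be read as non-binding.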

[2] = target: Fuc(a1-2)Gal(b1-4)[Fuc(a1-3)]GlcNAc(b1-2)Man(a1-3)[Fuc(a1-2)Gal(b1-4)[Fuc(a1-3)]GlcNAc(b1-2)Man(a1-6)]Man(b1-4)GlcNAc(b1-4)GlcNAc
Summary of the method: as §1

[3] = target: Fuc(a1-2)Gal(b1-4)[Fuc(a1-3)]GlcNAc(b1-3)Gal(b1-4)[Fuc(a1-3)]GlcNAc(b1-3)Gal(b1-4)[Fuc(a1-3)]GlcNAc
Summary of the method: as §1

[4] = target: Fuc(a1-2)[Gal(a1-3)]Gal(b1-3)GlcNAc(b1-2)Man(a1-3)[Fuc(a1-2)[Gal(a1-3)]Gal(b1-3)GlcNAc(b1-2)Man(a1-6)]Man(b1-4)GlcNAc(b1-4)GlcNAc
Summary of the method: as §1

[5] = target: Fuc(a1-2)[Gal(a1-3)]Gal(b1-4)GlcNAc(b1-2)Man(a1-3)[Fuc(a1-2)[Gal(a1-3)]Gal(b1-4)GlcNAc(b1-2)Man(a1-6)]Man(b1-4)GlcNAc(b1-4)GlcNAc
Summary of the method: as §1

[6] = target: Fuc(a1-2)[GalNAc(a1-3)]Gal(b1-3)GlcNAc(b1-2)Man(a1-3)[Fuc(a1-2)[GalNAc(a1-3)]Gal(b1-3)GlcNAc(b1-2)Man(a1-6)]Man(b1-4)GlcNAc(b1-4)GlcNAc
Summary of the method: as §1

[7] = target: Fuc(a1-3)[Gal(b1-4)]GlcNAc(b1-2)Man(a1-3)[Fuc(a1-3)[Gal(b1-4)]GlcNAc(b1-2)Man(a1-6)]Man(b1-4)GlcNAc(b1-4)GlcNAc
Summary of the method: as §1

Fuc(b1-3)GlcNAc = target: Fuc(b1-3)GlcNAc
Summary of the method: as §1

[8] = target: Gal(a1-3)Gal(b1-4)[Fuc(a1-3)]GlcNAc(b1-2)Man(a1-3)[Gal(a1-3)Gal(b1-4)[Fuc(a1-3)]GlcNAc(b1-2)Man(a1-6)]Man(b1-4)GlcNAc(b1-4)GlcNAc
Summary of the method: as §1

[9] = target: Gal(b1-3)GlcNAc(b1-3)GalNAc
Summary of the method: as §1

[10] = target: Gal(b1-3)[Fuc(a1-4)]GlcNAc(b1-2)Man(a1-3)[Gal(b1-3)[Fuc(a1-4)]GlcNAc(b1-2)Man(a1-6)]Man(b1-4)GlcNAc(b1-4)GlcNAc
Summary of the method: as §1

[11] = target: Gal(b1-3)[Neu5Ac(a2-6)]GalNAc
Summary of the method: as §1

[12] = target: Gal(b1-4)GlcNAc(b1-2)Man(a1-3)[Gal(b1-4)GlcNAc(b1-2)Man(a1-6)]Man(b1-4)GlcNAc(b1-4)[Fuc(a1-6)]GlcNAc
Summary of the method: as §1

[13] = target: Gal(b1-4)GlcNAc(b1-2)Man(a1-6)[Man(a1-3)]Man(b1-4)GlcNAc(b1-4)GlcNAc
Summary of the method: as §1

[14] = target: Gal(b1-4)GlcNAc(b1-2)[Gal(b1-4)GlcNAc(b1-4)]Man(a1-3)[Gal(b1-4)GlcNAc(b1-2)Man(a1-6)]Man(b1-4)GlcNAc(b1-4)GlcNAc
Summary of the method: as §1

[15] = target: Gal(b1-4)GlcNAc(b1-3)Gal(b1-3)GlcNAc
Summary of the method: as §1

[16] = target: GalNAc(b1-4)GlcNAc(b1-2)Man(a1-3)[GalNAc(b1-4)GlcNAc(b1-2)Man(a1-6)]Man(b1-4)GlcNAc(b1-4)GlcNAc
Summary of the method: as §1

Glc(a1-6)Glc(a1-6)Glc = target: Glc(a1-6)Glc(a1-6)Glc
Summary of the method: as §1

GlcA(b1-6)Gal = target: GlcA(b1-6)Gal
Summary of the method: as §1

[17] = target: GlcNAc(a1-4)Gal(b1-4)GlcNAc(b1-3)Gal(b1-4)Glc
Summary of the method: as §1

[18] = target: GlcNAc(b1-2)Man(a1-3)[GlcNAc(b1-2)Man(a1-6)]Man(b1-4)GlcNAc(b1-4)[Fuc(a1-6)]GlcNAc
Summary of the method: as §1

GlcNAc(b1-3)Gal = target: GlcNAc(b1-3)Gal
Summary of the method: as §1

GlcNAc(b1-3)Gal(b1-4)Glc = target: GlcNAc(b1-3)Gal(b1-4)Glc
Summary of the method: as §1

[19] = target: GlcNAc(b1-6)Gal(b1-4)GlcNAc
Summary of the method: as §1

GlcNAc(b1-6)GalNAc = target: GlcNAc(b1-6)GalNAc
Summary of the method: as §1

Kdn(a2-3)Gal(b1-4)Glc = target: Kdn(a2-3)Gal(b1-4)Glc
Summary of the method: as §1

Kdn(a2-6)Gal(b1-4)GlcNAc = target: Kdn(a2-6)Gal(b1-4)GlcNAc
Summary of the method: as §1

[20] = target: Man(a1-2)Man(a1-2)Man(a1-3)Man
Summary of the method: as §1

Man(a1-2)Man(a1-3)Man = target: Man(a1-2)Man(a1-3)Man
Summary of the method: as §1

[21] = target: Neu5Ac(a2-3)Gal(b1-3)GalNAc(b1-3)Gal(a1-4)Gal(b1-4)Glc
Summary of the method: as §1

B1: Gal 3 (Homo sapiens), P17931 (protein)
chain: MADNFSLHDALSGSGNPNPQGWPGAWGNQPAGAGGYPGASYPGAYPGQAPPGAYPGQAPPGAYHGAPGAYPGAPAPGVYPGPPSGPGAYPSSGQPSAPGAYPATGPYGAPAGPLIVPYNLPLPGGVVPRMLITILGTVKPNANILDFQRGNDVAFHFNPRFNENNRRVIVCNTKLDNNWGREESQSVFPFESGKPFKIQVLVEPDHFKVAVNDAHLLQYNHRVKKLNEISKLGISGDIDLTSASYTMI
[1]
  glycan array binding signal (z-score): -0.057
[2]
  glycan array binding signal (z-score): 0.064
[3]
  glycan array binding signal (z-score): -0.032
[4]
  glycan array binding signal (z-score): 19.8
[5]
  glycan array binding signal (z-score): 0.619
[6]
  glycan array binding signal (z-score): 0.242
[7]
  glycan array binding signal (z-score): 0.045
Fuc(b1-3)GlcNAc
  glycan array binding signal (z-score): -0.041
[8]
  glycan array binding signal (z-score): -0.061
[9]
  glycan array binding signal (z-score): -0.079
[10]
  glycan array binding signal (z-score): 0.028
[11]
  glycan array binding signal (z-score): -0.068
[12]
  glycan array binding signal (z-score): -0.086
[13]
  glycan array binding signal (z-score): -0.047
[14]
  glycan array binding signal (z-score): -0.042
[15]
  glycan array binding signal (z-score): -0.007
[16]
  glycan array binding signal (z-score): -0.023
Glc(a1-6)Glc(a1-6)Glc
  glycan array binding signal (z-score): -0.051
GlcA(b1-6)Gal
  glycan array binding signal (z-score): -0.057
[17]
  glycan array binding signal (z-score): -0.057
[18]
  glycan array binding signal (z-score): -0.012
GlcNAc(b1-3)Gal
  glycan array binding signal (z-score): -0.059
GlcNAc(b1-3)Gal(b1-4)Glc
  glycan array binding signal (z-score): -0.053
[19]
  glycan array binding signal (z-score): -0.076
GlcNAc(b1-6)GalNAc
  glycan array binding signal (z-score): -0.058
Kdn(a2-3)Gal(b1-4)Glc
  glycan array binding signal (z-score): -0.004
Kdn(a2-6)Gal(b1-4)GlcNAc
  glycan array binding signal (z-score): -0.071
[20]
  glycan array binding signal (z-score): -0.067
Man(a1-2)Man(a1-3)Man
  glycan array binding signal (z-score): -0.024
[21]
  glycan array binding signal (z-score): 0.003
